# Hit rate of the full screen: of about 69,000 compounds, about 8,600 (12%) showed an effect of 50% or more. This excerpt belongs to a sample that is enriched for strong results.
# Test system: Plasmodium berghei
# Assay: Screen against P. berghei liver stage (PbLuc), transformed with Luciferase, at 10uM
# Format: functional, HepG2
# Settings: tested at 10 uM
row,Compound,INHIBITION
1,Nc1cnc(-c2ccc(F)cc2Cl)cn1,38.2%
2,Cc1ccc(CN2CC[C@H]3OCC[C@@H](C(=O)NCC4CC4)[C@@H]3C2)s1,5.96%
3,CCN(C)C(=O)CCN(C)Cc1cnc(C)s1,50.4%
4,CNC(=O)[C@@H]1C[C@@H](NC(=O)CSc2ccccc2)CN1C1CCOCC1,54.6%
5,Cc1ncsc1CN1CCN(C2CCOCC2)CC(C(N)=O)C1 (stereo not drawn),25.6%
6,CCCc1cnc(C)nc1N1CCC(Cn2cc(CO)nn2)CC1,50.2%
7,CN1CCC(N(Cc2ccco2)S(=O)(=O)c2ccc(Cl)cc2)CC1,27.9%
8,Cc1nn(C)c2nc(-c3ccccn3)nc(NCCC3CCCN3C)c12 (stereo not drawn),11.2%
9,CC(C)c1noc(C(C)S(=O)(=O)Cc2nc(C3CC3)no2)n1 (stereo not drawn),70%
10,CCN(CC)c1ccc2ccc(C(=O)O)cn12,39.3%
11,O=C(O)c1nnn(-c2ccccc2F)c1-c1ccncc1,50.7%
12,CC(C)c1nn(C)c(Cl)c1CNC1CCOc2ccccc21 (stereo not drawn),53.3%
13,CN1C(=O)CC(c2cnn(C)c2)C12CCN(C(=O)C1CC=CC1)CC2 (stereo not drawn),-16.5%
14,Cc1ncsc1CN1C[C@H]2OCC[C@H]2[C@H](C(=O)NCC2CC2)C1,34.4%
15,Cc1nc(C)n(CC2CN(Cc3cccnc3)Cc3nccn3C2)n1 (stereo not drawn),25.1%
16,Cn1ccnc1CN1CCN(Cc2ccc(C#N)cc2F)CC1,15.15%
17,CCCn1ccc2ccc(NC(=O)N(C)CCOC)cc21,20.5%
18,CCS(=O)(=O)c1ncc(CN2CCN(C)CC2)n1CCc1ccccc1,38.7%
19,O=C(N[C@@H]1CC[C@@H](N2CCCC2)[C@@H]1O)c1cc2cccc(F)c2[nH]1,-0.232%
20,COCc1nc(C2CC2)nn1-c1cccc(F)c1,-19.8%
21,O=C(NCc1ccccc1CN1CCOCC1)Nc1nncs1,-10.4%
22,Cc1noc(C)c1CC(=O)Nc1ccn(CC(N)=O)n1,37.6%

row,Compound,INHIBITION
1,Cc1ccc(N2CCO[C@H]3CN(Cc4nccs4)C[C@H]32)nn1,25.2%
2,COc1ccc2c(c1)CN(Cc1ccco1)C(=O)CCN2,17.7%
3,NC(=O)Cn1nc(-c2ccccc2F)ccc1=O,15.4%
4,CN(C)CC(=O)N1C[C@@H]2CC[C@H](Oc3ccccc3)[C@@H]2C1,-21.4%
5,CCS(=O)(=O)N1CCC2(CC(=O)N(c3ccccc3C)C2)C1 (stereo not drawn),-25.8%
6,CC(=O)N1CCC2(CC1)COCCN2CCN(C)C,-8.94%
7,COc1ccc(NC(C)=O)cc1OCc1cccnc1,66.5%
8,CC(C)(CN1CCCC1)CN1CCC(Cn2cc(CCO)nn2)CC1,-6.03%
9,Cc1cccc(N(C)S(=O)(=O)c2cc(C(=O)O)cs2)c1,22.3%
10,Cc1cc(CN2CCCn3nc(CCC(=O)O)cc3C2)ccc1F,60.2%
11,Cc1nc(C)c(CC(=O)N2CCC(c3ccn4nccc4n3)CC2)s1,4.13%
12,CN(C)C(=O)CN1C[C@H]2CN(Cc3cccc(F)c3)C(=O)[C@H]2C1,25.2%
13,CN(Cc1n[nH]c2c1CCCC2)c1nc2c(c(=O)[nH]1)CCNCC2,10.4%
14,CC(C)CNC(=O)C1CC(=O)N(c2n[nH]c3ccccc23)C1 (stereo not drawn),-11.7%
15,O=C(c1ccn(COc2ccc(F)cc2)n1)N1CCCCCC1,-24.6%
16,O=C1CCC(=O)N1CCn1nnc(-c2cccc(Cl)c2)n1,-5.57%
17,Cc1nn(C)cc1S(=O)(=O)NCC(C)Cn1cc(Cl)cn1 (stereo not drawn),18.4%
18,Cc1nc2sccn2c1C(=O)N1CCc2c(nc(N(C)C)[nH]c2=O)C1,51.8%
19,O=C([C@@H]1C[C@@H]2CCN(C3CCOCC3)C[C@@H]2O1)N1CCOCC1,-9.26%
20,CC1CCN(C(=O)c2sccc2-n2cnnn2)CC1,20.3%
21,CCS(=O)(=O)N1Cc2[nH]nc(COCc3cccnc3)c2C1,58.3%
22,CC(C)c1nc2c(n1C)CCN(CC(=O)Nc1cccnc1)C2,-55.4%

row,Compound,INHIBITION
1,CNc1ncccc1C(=O)N1CCCC2(C1)C(=O)N(C)c1ccccc12 (stereo not drawn),-4.35%
2,CNCCCNC1CCN(c2ccc(-n3ccnc3)cc2)CC1,-7.2%
3,Cc1ccc(-c2cc(CNC(=O)N3CCCN(C)CC3)on2)cc1,35.9%
4,CN(CCc1ccccn1)C(=O)c1cn(CCN2CCNCC2)nn1,-60.7%
5,CN1CSC[C@H]1C(=O)N1CCC(Cc2ccccc2F)CC1,-40.6%
6,COc1ccc2c(c1)Cc1c-2nc(N)c(C#N)c1C1CCOC1 (stereo not drawn),73.9%
7,Cc1nnc(C2Cc3ccccc3CN2Cc2c(C)noc2C)o1 (stereo not drawn),19.5%
8,Cc1ncsc1C(=O)NCc1cccs1,35.8%
9,Cc1cc(C)cc(NS(=O)(=O)c2cc3c(c(C(=O)O)c2)OCCO3)c1,57.2%
10,Cc1oncc1C(=O)N1CC[C@H]2[C@@H]1CCC(=O)N2CC1CCOCC1,56.4%
11,CN(C)CCCNC(=O)C1CC(=O)N(c2n[nH]c3cccc(F)c23)C1 (stereo not drawn),14.6%
12,COc1cc(C)ccc1OCc1nc(C(=O)N2CCCNC(=O)C2)co1,63.8%
13,O=C(c1n[nH]cc1Cl)N1CCSCC1,-10.6%
14,Cc1nc(C)c(C(=O)N2C[C@@H](C(=O)O)[C@H](C3CC3)C2)s1,76.9%
15,CC(C)COc1ccccc1CN(C)C(=O)c1cc(=O)[nH]c(=O)[nH]1,10.6%
16,CN(C)Cc1csc(-c2nccn2CCc2cccnc2)c1,59.1%
17,CN1CC(C(=O)N2CCC(Oc3ccccc3Cl)CC2)CC1=O (stereo not drawn),35.5%
18,COc1ccc(OC)c(-n2nnnc2SCC2CCCCO2)c1 (stereo not drawn),20.9%
19,Cc1cnc(CNC(=O)N(Cc2ccccc2)CC(C)(C)O)s1,15.7%
20,O=C(Cc1ccsc1)N1CCCC2(COCCN(CC3CC3)C2)C1 (stereo not drawn),-14.3%
21,CCN(CCO)Cc1cn(-c2cccc(F)c2)nc1-c1ccc(C)o1,25.7%
22,CN(C)CCN1CCOCC2(CCCN(C(=O)c3cccn3C)C2)C1 (stereo not drawn),47.9%

row,Compound,INHIBITION
1,CNc1ccnc(N(C)Cc2cc(-c3cccs3)n[nH]2)n1,88.4%
2,CCN1CCCC(CNC(=O)C2(c3cccc(Cl)c3)CC2)C1 (stereo not drawn),-2.42%
3,CC(C)N1CCOCC2(CCCN(C(=O)c3cn(C)cn3)C2)C1 (stereo not drawn),-27.9%
4,COc1ccc(CN2CCCC2c2cccc(F)c2)c(OC)c1OC (stereo not drawn),16%
5,O=C(C1CC1)N1CCC2(COCc3cnc(NCc4ccco4)nc32)C1 (stereo not drawn),-3.33%
6,Cc1nc2n(n1)CC(Nc1ccnc(-c3ccccc3)n1)CC2 (stereo not drawn),-5.1%
7,Brc1cccnc1OC1CCNCC1,51%
8,CCC(C)C(=O)N(C)Cc1cc(F)ccc1N1CCC(OC)CC1 (stereo not drawn),33.7%
9,CCc1noc(CNc2ccc(CC(=O)N3CCSCC3)cc2)n1,28.5%
10,CC1CN(CC(=O)Nc2nccs2)CCN1Cc1nccn1C (stereo not drawn),26.675%
11,CCc1cccc(NC(=O)N2CCn3cnc(COC)c3C2)c1,-2.35%
12,CN1CCN(C(=O)c2[nH]nnc2Nc2ccccc2F)CC1,5.18%
13,CC1c2ncc(Cn3cncn3)n2CCN1C(=O)N(C)C (stereo not drawn),49%
14,O=C(Nc1ccc(Cl)cc1C(=O)NCCN1CCOCC1)c1ccco1,32.3%
15,Cc1nc(-c2cc(Cl)cc3c2OC(CN)C3)c[nH]1 (stereo not drawn),68.3%
16,O=C1N[C@H]2OCCC[C@H]2[C@H](c2ccccc2)N1,52.2%
17,COc1ccncc1NC(=O)c1[nH]nc(C(C)C)c1Br,31.1%
18,COCCN(Cc1sccc1C)c1nc(C)nc2sccc12,14.6%
19,Cc1nn(C)c2c(N3CCN(C)CC3)nc(C3CC3)nc12,21.5%
20,CCC1CN(CC(=O)NCCOC)CCO1 (stereo not drawn),-22.3%
21,COCCn1ccnc1C1CCCN(C(=O)c2cc(F)cc(F)c2)C1 (stereo not drawn),40.2%
22,CN(C)[C@H]1COC[C@@H]2CN(Cc3ccc4c(c3)OCO4)C[C@@H]21,12.1%

row,Compound,INHIBITION
1,CCc1c(C(=O)N2CCC(CC(N)=O)CC2)cnn1C(C)(C)C,47.1%
2,CN1CCN(Cc2c(-c3ccco3)[nH]c3ncccc23)CC1,-0.371%
3,Cc1nc(CN(C)C(=O)c2cc(C)sc2NC(=O)C(C)(C)C)no1,18%
4,CC1CN(C(=O)c2cccc(OCc3cscn3)c2)CCO1 (stereo not drawn),39.75%
5,Cc1ccc(CN(Cc2c[nH]cn2)C2CC(C)(C)NC(C)(C)C2)o1,19.3%
6,Cc1csc(C2(NCCC(=O)N3CCOCC3)CCCC2)n1,20.9%
7,Cc1ccc(C(=O)N2C[C@@H]3CCCO[C@@H]3[C@H](N3CCCC3)C2)cn1,30.5%
8,N#Cc1cccc(CN2CC[C@@H]3[C@@H]2CC(=O)N3CCN2CCCC2)c1,21.8%
9,CCOc1nnc(CN(CC)CC(=O)Nc2c(F)cccc2F)s1,69.1%
10,NC(CNS(=O)(=O)Cc1cccc2cccnc12)c1ccccc1 (stereo not drawn),29%
11,Cc1cc(C(=O)N2CC[C@](C)(O)[C@H](C)C2)c(C)n1C,-12.2%
12,O=S(=O)(c1ccccc1Br)N1CCC2(CC1)OCCS2,0.325%
13,CN(Cc1ccco1)[C@@H]1CN(C(=O)c2ccnnc2)[C@@H]2CCCO[C@H]12,41.8%
14,O=C([C@H]1CCCO1)N1CCC2(CCCN(CCOc3ccccc3)C2)C1 (stereo partly drawn),12.4%
15,CC(C)n1[nH]c(=O)c2c1NC(=O)CC2c1ccc(S(C)(=O)=O)cc1 (stereo not drawn),-2.43%
16,CC(C)(C)CC(=O)NS(=O)(=O)c1ccc(C#N)cc1C(F)(F)F,19.2%
17,Cc1cc(NC(=O)CN2CCN(c3nccs3)C(C)C2)no1 (stereo not drawn),19.2%
18,O=C(N1CCCC1)N1Cc2nccn2CC(COc2cccnc2)C1 (stereo not drawn),-21.1%
19,CCN(CC)C(=O)Cn1ccc2cc(NC(=O)NC3CC3)ccc21,-22.91%
20,CCN(CC)c1ncc(CNC2CCc3nc(C(C)C)nn3C2)s1 (stereo not drawn),-3.54%

# From ChEMBL document CHEMBL4513216, “Probing the Open Global Health Chemical Diversity Library for Multistage-Active Starting Points for Next-Generation Antimalarials” (ACS Infect Dis, 2020)
